What follows are molecules tested on Plasmodium falciparum (assay: GSK_TCMDC: Inhibition of Plasmodium falciparum 3D7 in whole red blood cells, using parasite LDH activity as an index of growth. Test compounds present at 2uM).
Type: functional

SMILES	Inhibition [%]
Nc1nc(N)c2c(CCc3ccc(Cl)c(Cl)c3)cccc2n1	100
Nc1ccc(-c2nc3cc(-c4ccc5[nH]c(-c6ccc(N)cc6)nc5c4)ccc3[nH]2)cc1	100
O=C(Nc1ccc(C(F)(F)F)cc1)c1cccc(S(=O)(=O)NC2CCN(Cc3ccccc3)C2)c1.O=C(O)C(F)(F)F (stereo unspecified)	88
C=CCNS(=O)(=O)c1ccc(NC(=O)C(C)Oc2ccc([N+](=O)[O-])cc2)cc1 (stereo unspecified)	100
Cl.Nc1c2c(nc3ccc(NC(=O)Cc4ccccc4)cc13)CCCC2	100
Cc1ccccc1-c1cc(=O)c2cc(NC(=O)c3cccs3)ccc2o1	96
O=C(/C=C/c1ccc(Cl)c(Cl)c1)NCCCCCN1CCCC(CNS(=O)(=O)c2cccc(C(F)(F)F)c2)C1 (stereo unspecified)	92
CC(=O)N1N=C(c2ccc(Cl)cc2)Sc2c1nc(-c1ccccc1)n2C(C)=O	100
Cn1cnnc1Sc1ccc(CN2CCOc3ccc(C4=CCCCC4)cc3C2)o1	98
COc1c(C2CCN(CCCCNC(=O)c3ccc(-c4ccc(C(=O)C(F)(F)F)cc4)cc3)CC2)ccc2c1CCCC2	81
Cc1nc2ccc3ccc(CNc4ccc(C(=O)N[C@@H](CCC(=O)O)C(=O)N[C@@H](Cc5cccs5)C(=O)O)c(F)c4)cc3c2c(=O)[nH]1	97
COc1cc(Cc2cnc(N)nc2N)cc(OCCCN2C(=O)c3ccccc3C2=O)c1OC	96
O=C(Nc1ccsc1C(=O)NC1CCCCC1)c1ccc(F)cc1	86
COc1ccc(CNC2CCN(C)CC2)cc1-c1ccc(OC)c(S(=O)(=O)NCc2ccccc2)c1.O=C(O)C(F)(F)F	99
CNCCNCc1ccc(-c2ccc(-c3nc4ccccc4[nH]3)s2)cc1.O=C(O)C(F)(F)F	99
Cc1cccc2[nH]cc(C3CCN(CCC4CCN(C(=O)/C=C/c5ccc(Cl)c(Cl)c5)CC4)CC3)c12	91
CN(C)CCOc1cc(NC(=O)Nc2ccc(-c3ccncc3)c(Cl)c2)ccc1I	100
CCCCCOc1ccc(N2C(N)=NC(N)=NC2(C)C)cc1.Cl	97
COc1ccc(CCC(C)N2CC(N)C(c3cn(C)c4cnccc34)C2)cc1.Cl (stereo unspecified)	98
CC(C)CCN1CCC(Oc2ccc(NC(=O)c3ccc(F)cc3)cc2Cl)CC1.O=C(O)C(F)(F)F	98
CC(=O)c1c(Nc2c(C)cc(C)cc2C)oc(C)cc1=O	95
Cl.N#Cc1ccc2c(c1)CCN(CCC1CCC(NC(=O)/C=C/c3ccc(Cl)c(Cl)c3)CC1)CC2 (stereo unspecified)	100
Clc1nc(Cl)c2c(ccn2Cc2ccccc2)n1	100
O=C(Nc1cccc(CN2CCCN(Cc3cccc(F)c3)CC2)c1)c1ccc(Cl)c(Cl)c1.O=C(O)C(F)(F)F	85
O=C(NCCNc1ccnc2cc(Cl)ccc12)c1ccccc1F	99
O=C(Nc1cccc(CN2CCN(C(=O)c3cccs3)CC2)c1)c1cccs1.O=C(O)C(F)(F)F	95

From ChEMBL document CHEMBL1157539, “Thousands of chemical starting points for antimalarial lead identification” (Nature, 2010)
